FMDV antiviral – antivirals against foot and mouth disease virus | FMDV antiviral cell-based qHTS | Potency, µM (top dose mostly 57.9 µM), actives largely listed as inhibitors | 410,000 compounds, 1.2% hits | AID 1159524; calls by dose curve; tested in HEK293T cells; also: read-out not given here; nearly all actives have a fitted effect of over 45% in size
LASV entry inh – Lassa virus entry inhibition. Lassa virus pseudotype entry inhibition, cell reporter. Potency, µM (top dose mostly 37.9 µM), most hits filed as inhibitors. 300,000 compounds, 1.2% hits; calls by dose curve; tested in HEK293 cells; also: nearly all actives have a fitted effect of over 50% in size
MARV entry inh – Marburg virus entry inhibition. Marburg virus pseudotyped entry inhibition, cell reporter. Potency, µM (titrated, usually from 37.8 µM), actives largely listed as inhibitors. 300,000 compounds, 1.8% hits. AID 540276; calls by dose curve; tested in HEK293 cells
HCMV inh – blocks human cytomegalovirus replication | 410,000 compounds, 4.5% hits | HFF cells, HCMV-luciferase reporter, 72 h; stronger effect = lower value | AID 1259415 | activity change, negative = inhibition, % at 57.5 µM; in the data active = activity change below about -60%; inconclusive = no clear call, values can overlap the other calls; inactive = above about -39%
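HFF cells seeded 16 h at 37C, treated with compounds, infected with luciferase-reporter HCMV at MOI 1 PFU/cell; luciferase read at 72 h post infection, normalized to buffer-only and Salinomycin controls.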
HCV inh – HCV inhibition; 340,000 compounds, 3.4% hits; Huh7.5.1 HCVcc-Cre infection, luciferase reporter, 44 h; Potency, µM (doses to about 41.8 µM), most hits filed as inhibitors; active = well fitted inhibition curve with a large enough effect; inconclusive = small, poorly fitted or top-dose-only effect, or another doubt; inactive = no such curve, though single readings can be large or run the other way
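Infectious HCV cell culture screen: compound-treated cells (1,000/well, pre-plated 4 h) are infected with HCVcc-Cre at roughly 0.5 moi and grown 44 h. Infection is quantified by luciferase signal after 15 min substrate incubation at room temperature.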
A number is an active result; - = inactive; ? = inconclusive; . = not tested or not shown; ! = not active in a repeat; [ ] = another dose, or the depositor's remark. In the library only some 7.9% were active in any assay of this set; here they are far more common.

SMILES	FMDV antiviral	LASV entry inh	MARV entry inh	HCMV inh	HCV inh
COc1ccc(-c2oc3ccccc3c2C#Cc2cncn2C)cc1	-	.	.	-	2.8µM
COc1ccc2nc3c(cc2c1)c(NC(=O)c1cccs1)nn3CC(C)C	-	-	?	-83.5	?
Clc1ccc(-c2nnc(CSc3nnc(-c4cccs4)n3Cc3ccccc3)o2)cc1	?	?	?	-88	?
Cn1cc(CNC2CCN(c3cccc(NC(=O)c4cccnc4)c3)CC2)cn1	-	.	.	.	.
CN(C)c1ccc(CNC(=O)c2cc3cc(S(=O)(=O)N4CCCCC4)ccc3n2C)cc1	-	10µM	.	-	.
O=C(N/N=C/c1ccncc1)c1ccc(OCc2ccccc2)cc1	-	.	.	-62	-
Cc1cc(CNC(=O)COc2ccccc2F)c2ccccc2n1	-	-	?	?	25µM
Cc1ccc2c(=O)cc(C(=O)Nc3c(C(=O)c4ccccc4)oc4ccccc34)oc2c1C	-	?	?	-	.
CC[n+]1c(/C=C(\C)SC)sc2ccccc21	.	?	-	-	?
CNc1ccccc(C(=O)/C=C/c2ccccc2OC)c1=O	?	?	11µM	-	?
COc1ccc(Nc2nc3ccc(Cl)cc3n3nnnc23)cc1OC	-	-	-	-	.
Cc1ccc(C2=NCC(C)n3nc4ccccc4c32)cc1 (centres undefined)	.	.	.	-	.
COc1ccc(NC(=O)CC2C(=O)N(c3cccc(OC)c3)C(=O)N2CCC2=CCCCC2)cc1 (centres undefined)	-	11µM	?	-	.
c1ccc2c(c1)OCC(C1=NCCN1)O2 (centres undefined)	?	2.59µM!	?	-	-[8.37 µM]
Cc1cccc(NC(=O)C2CCN(S(=O)(=O)c3ccc(F)cc3)CC2)c1C	-	-	?	-	.
CCCCNc1c(-c2ccc(Sc3ccc(OC)cc3)cc2)nc2cc(C)ccn12	?	.	.	-	10µM
Cc1ccc(CNc2nnc(C)c3nnn(Cc4ccc(F)cc4)c23)cc1	-	-	-	-	.
O=C(OCC(O)C(O)C(O)C(SCc1ccccc1)SCc1ccccc1)c1ccccc1 (centres undefined)	-	?	?	-	?
Cc1ccc2c(c1)cc(C(=O)NCc1ccc(F)cc1)n2C	-	2µM	?	?	.
OCCC1CN(Cc2ccsc2)CCN1C1CCCC1 (centres undefined)	-	-	?	-	-
COC(=O)[C@]1(C)CCC[C@@]2(C)C3CC[C@@]4(C)C[C@]3(CCC21)CC(=O)N4 (some centres undefined)	?	.	.	-	-
CCC(C)c1ccc(NC(=S)NC2CCN(Cc3ccccc3)CC2)cc1 (centres undefined)	?	?	11µM	-98	10µM
CNc1ccc(Br)cc(C(=O)/C=C/c2cccc(OC)c2OC)c1=O	-	-	-	-92	?
CCOC(=O)CC/C(=N\NC(N)=O)c1ccc(OC)c(Cl)c1	-	.	.	-	-
COc1ccc(C=CC2=CC3(C)CC2(C)C(c2ccc(OC)cc2)CC3=O)cc1 (centres undefined)	.	.	-	.	.
SMILES	FMDV antiviral	LASV entry inh	MARV entry inh	HCMV inh	HCV inh
CCC(C)(C)NC(=O)c1ccc(Sc2nncn2C)c([N+](=O)[O-])c1	-	-	-	-	-
CCCOc1ccccc1NC(=O)c1ccc(N)cc1	-	-	-	-	7.1µM
COC(=O)/C=c1\s/c(=C(/C#N)C(=O)N2CCCCC2)n(-c2ccccc2)c1=O	.	.	-	.	.
CCc1cccc(NC(=O)CC2Oc3ccc(C)cc3NC2=O)c1 (centres undefined)	-	.	-	-	.
COc1ccc2c(c1)-c1nc(/N=C/c3ccccc3O)sc1CC2	-	-	-	-	10µM
CN1CCC(=C2c3ccccc3C=Cc3ccccc32)CC1	?	8.2µM	7.1µM	-	?
Cn1c(=O)c(C(=O)c2ccc(S(C)(=O)=O)c(Cl)c2Cl)c(O)c2ccccc21	-	-	-	-	-
CC[n+]1c(/C=C/Nc2ccccc2)sc2ccccc21	-	-	?	-	-
CCOc1ccc(N(CC(=O)NC2CC3CCC2C3)S(=O)(=O)c2ccccc2)cc1 (centres undefined)	-	10µM	?	-	-
CCc1cccc(CC)c1NC(=O)Cc1csc(C)n1	-	-	-	-	.
